# Bioassay records from PubChem.
# BAZ2B block = BAZ2B (human) inhibition. 360,000 compounds, 4.4% hits. Potency, µM (series often up to 114 µM), inactives show at the top dose activity change, negative = inhibition, actives largely listed as inhibitors. AlphaScreen BAZ2B-H3K14Ac peptide displacement. Q9UIF8; further: on the % scale 0 is the no-effect control and ±100 the full control effect; nearly all actives have a fitted effect of over 60% in size
#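 Protein-peptide AlphaScreen: BAZ2B 50 nM, b-H3K14Ac 50 nM, 1x PBS pH 7.4 + 0.01% Tween-20. Preincubation 30 min RT; cpd 30 min RT (top 110 uM); beads 20 min RT, light-protected.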
# G9a inh = G9a (human) methyltransferase inhibition; G9a H3K9 monomethylation, AlphaScreen, 2 h; Potency, µM (titrated, usually from 102 µM), for the others: at the highest dose activity, negative = inhibition, hits mostly inhibitors; Q96KQ7; 350,000 compounds, 8.8% hits; further: on the % scale 0 is the no-effect control and ±100 the full control effect; nearly all actives have a fitted effect of over 75% in size
#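 Chemiluminescent proximity detection of H3K9 monomethylation, read after 10 min bead incubation in the dark. Reaction: 20 nM G9a, 500 nM biotin-H3K9 peptide, 20 uM SAM cofactor, 2 h, room temperature, following 15 min enzyme-compound preincubation.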
# HP1b chromo inh = inhibitors of HP1-beta chromodomain binding to methylated histone tails. AID 540317. AlphaScreen HP1-beta / biotin-H3K9me3 peptide binding. P83916. Potency, µM (titrated, usually from 114 µM), for the others: at the top dose activity change, negative = inhibition, most hits filed as inhibitors. 390,000 compounds, 0.56% hits; further: nearly all actives have a fitted effect of over 70% in size
#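 Compound inhibition of the preformed complex between 50 nM HP1-beta and 50 nM biotinylated H3K9me3 peptide was read by AlphaScreen. Buffer was PBS pH 7.4 with 0.01% Tween-20. Incubations ran 30 min at room temperature, with 10 ug/mL donor/acceptor beads.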
# JMJD2A Tudor = JMJD2A Tudor domain (human) inhibition; O75164; AlphaScreen JMJD2A-Tudor / H3K4me3 peptide binding; Potency, µM (series often up to 114 µM), for the others: at the top dose activity change, negative = inhibition, actives largely listed as inhibitors; 390,000 compounds, 4.4% hits; further: on the % scale 0 is the no-effect control and ±100 the full control effect; nearly all actives have a fitted effect of over 50% in size
# Sfp inh = inhibitors of Bacillus subtilis Sfp phosphopantetheinyl transferase | Potency, µM, without a hit: largest response in the series, negative = inhibition, actives largely listed as inhibitors | 310,000 compounds, 3.5% hits | Q9F4F7 | AID 1490 | Biochemical Sfp PPTase activity, qHTS;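 further: the enzyme is Sfp with the accession as filed and its product quenches rhodamine fluorescence; 0% = enzyme reaction without inhibitor and -100% = no enzyme wells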
#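 After 15 min at room temperature with compound, 15 nM Sfp received 5 uM rhodamine-CoA plus 12.5 uM BHQ-2-ybbR (50 mM Hepes pH 7.6, 10 mM MgCl2). Rate came from the fluorescence difference over 30 min, ex 525/em 598 nm.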
# PLK1 PBD block = PLK1 (human) polo-box domain binding inhibition. 360,000 compounds, 2.8% hits. P53350. AID 720504. Potency, µM, inactives show max response, negative = inhibition, actives largely listed as inhibitors. Plk1 PBD binding of FITC phosphopeptide, fluorescence polarization; further: series mostly up to about 57 µM; on the % scale 0 is the no-effect control and ±100 the full control effect; nearly all actives have a fitted effect of over 65% in size
# Target sequence (P53350 whole entry, looked up, the tested form may be a part): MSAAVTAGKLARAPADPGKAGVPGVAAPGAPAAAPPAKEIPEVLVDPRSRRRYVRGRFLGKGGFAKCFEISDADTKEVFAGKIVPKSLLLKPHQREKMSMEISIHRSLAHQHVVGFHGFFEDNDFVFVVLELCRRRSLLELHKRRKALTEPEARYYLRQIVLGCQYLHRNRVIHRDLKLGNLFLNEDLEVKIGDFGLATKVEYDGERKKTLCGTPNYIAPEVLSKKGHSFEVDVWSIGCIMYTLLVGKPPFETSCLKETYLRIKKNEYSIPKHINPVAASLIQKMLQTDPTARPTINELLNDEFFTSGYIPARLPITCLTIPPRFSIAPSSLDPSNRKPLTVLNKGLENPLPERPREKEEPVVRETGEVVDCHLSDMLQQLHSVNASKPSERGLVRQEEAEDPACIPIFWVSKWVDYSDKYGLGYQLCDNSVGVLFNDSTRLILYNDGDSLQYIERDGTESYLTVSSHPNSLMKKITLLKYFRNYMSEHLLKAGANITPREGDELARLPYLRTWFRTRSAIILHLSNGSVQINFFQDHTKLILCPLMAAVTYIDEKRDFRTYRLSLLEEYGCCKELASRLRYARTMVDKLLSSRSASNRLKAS
# Starred values were filed as active, the others as inactive; u = inconclusive; x = no result given; ! = repeats disagree; [ ] = another dose, or the depositor's remark. A selection: hits, their analogues and other compounds. The true share with any hit is near 12%. The call rests on the fitted dose curve; in most records, active means well fitted curve in the direction sought with a large enough effect; inconclusive means small, poorly fitted or top-dose-only effect, or another doubt; inactive means no such curve, though single readings can be large; an effect the other way counts as inactive or inconclusive. Potency means the concentration at half of the fitted maximal effect.
SMILES,BAZ2B block,G9a inh,HP1b chromo inh,JMJD2A Tudor,Sfp inh,PLK1 PBD block
CC(=O)Nc1ccc(S(=O)(=O)NCC(=O)NCCc2ccc(S(N)(=O)=O)cc2)cc1,-13%,-12%,1%,-12%,17%,-11%
C[C@H](CO)N1C[C@H](C)[C@@H](CN(C)Cc2ccc(Cl)c(Cl)c2)Oc2c(NS(=O)(=O)c3ccc(F)cc3)cccc2C1=O,x,x,20%,-32%,x,2%
Oc1ccc(N2CCN(Cc3c(-c4ccccc4)nc4ccccn34)CC2)cc1,u,10µM*,u,14µM*,25µM*,-5%
CC(=O)c1c(O)cc(=O)n(-c2ccccc2)c1-c1ccc(Cl)cc1,4%,19%[59 µM],15%,-2%,4%,-10%
CCOC(=O)C1=C(CS(=O)(=O)c2ccc(F)cc2)NC(=O)NC1c1ccc(O)c(O)c1 (stereo unspecified),-34%,14µM*,-21%,-30%,-8%,-12%
O=C(NC(=S)Nc1cccc2cc(O)ccc12)c1ccco1,u,16µM*,0%,-27%,-18%,-15%
COc1ccccc1N1CCN(CCCCCCOc2ccc(F)cc2)CC1,-37%,50µM*,1%,-34%,-4%,-19%
O=C(NC(=S)N1CCN(C/C=C/c2ccccc2)CC1)c1ccco1,-34%,45µM*,10%,-20%,14%,-8%
CC1(C)C(=O)NCCN1C(=O)CC1C(=O)NCCN1Cc1cccc(C(F)(F)F)c1 (stereo unspecified),-15%,45µM*,35%,-11%,9%,-20%
COc1ccccc1N1CCN(C(=O)/C=C/c2ccco2)CC1,-21%,u,22%,-28%,-76%,-6%
CCOc1ccc(-n2c(SCc3ccc(C(=O)OC)o3)nc3c([nH]c4ccccc43)c2=O)cc1,-3%,-1%[59 µM],16%[57 µM],-16%,x,x
COc1cc(C(C)=O)ccc1OCC(=O)N1CCC(Cc2ccccc2)CC1,x,x,x,x,x,-7%
Cc1ccc(-n2c(C)cc(C=C3C(=O)N(C)C(=O)N(C)C3=O)c2C)cc1,x,x,6%,-10%,x,-12%
COC(=O)c1ccc(-n2nnnc2SC)cc1,9%,10µM*,-11%,-9%,u,21µM*
COC(=O)c1c(-c2ccc(C)cc2)csc1NC(=S)NC(=O)c1ccc(F)cc1,-14%,79µM*,13%,-29%,-27%,-9%
O=c1c(Cc2c(F)cccc2Cl)c(O)ccn1CCc1c[nH]c2ccccc12,u,u,32%,-23%,16%,-3%
COC(=O)c1ccc(Cn2cc(Cl)cn2)o1,1%,x,18%,-8%,9%,-9%
O=C(/C=C/c1ccc(F)cc1)NCC1(c2ccccc2)CCOCC1,10%,-5%[59 µM],27%,-1%,-11%,-5%
CC(C)(C)OC(=O)NCCC(=O)N/N=C/c1cccc2nccnc12,u,u,60%,-31%,u,-10%
Cc1nc2c(cnn2-c2ccccc2Cl)c(=O)n1-c1ccc(N2CCC(C)CC2)cc1,u,50µM*,-1%,u,6%,0%
COc1ccc(NC(=O)c2noc3c2CCC3)cc1,45µM*,u,u,56µM*,8%,u
COc1ccc(C=NNC(=S)NN=Cc2ccc(OC)c(OC)c2)cc1OC,x,x,-8%[57 µM],u,x,-7%
Cc1occc1C(=O)Nc1ccc(S(N)(=O)=O)cc1,-13%,x,u,22µM*,-7%,21µM*
Oc1ccc(/C=N/n2cc(-c3ccccc3)[nH]c2=S)cc1,x,2.5µM*,-14%,4µM*,18µM*,-13%
CC/C(=C\c1oc2cc3ccccc3cc2[n+]1CC)Nc1ccccc1,79µM*,5.6µM*,42%,-17%,-38%,-27%
COC(=O)c1ccccc1Nc1ccccc1,172%,75%[59 µM],169%,131%,-5%,2%
CCOC(=O)c1ccccc1NC(=O)Cn1c(=O)n(CCC(=O)NCc2ccccc2OC)c(=O)c2ccccc21,-9%,-6%[59 µM],14%,-11%,x,x
